Assay results published in PubChem BioAssay (EPA / NIEHS).
Where “and” joins values, the source holds several entries; their conditions need not be identical. Equal values may be shown once. Some compounds were tested as several samples or in several runs, with calls that do not always agree. Calls of active or inactive are those of the source. How the source made its calls: active means hit-call score of the fitted dose curve at least 0.9, where 1 is the maximum; inactive means score below 0.9.

Read-out: CD40, CD40 (gene 958)
Assay: BSK_LPS_CD40: BioMAP Diversity Plus: LPS Assay for CD40 Biomarker Activity (AID 2283076)
Conditions: primary human HUVEC with PBMC; actives raise or lower the signal
Procedure: BSK_LPS is a cell-based, multiplexed-readout assay that uses umbilical vein endothelium and peripheral blood mononuclear cells, a human vascular primary cell co-culture, with measurements taken at 24 hours after chemical dosing in a 96-well plate.BSK_LPS_CD40 is an assay component measured in the BSK_LPS assay. It measures CD40 antibody related to regulation of gene expression using ELISA technology.Data from the assay component BSK_LPS_CD40 was analyzed into 1 assay endpoint. This assay endpoint, BSK_LPS_CD40, was analyzed with bidirectional fitting relative to DMSO as the negative control and baseline of activity. Using a type of binding reporter, gain or loss-of-signal activity can be used to understand changes in the signaling as they relate to the gene CD40. Furthermore, this assay endpoint can be referred to as a primary readout, because this assay has produced multiple assay endpoints where this one serves a signaling function. To generalize the intended target to other relatable targets, this assay endpoint is annotated to the cytokine intended target family, where the subfamily is inflammatory factor.
The levels of cell surface (or secreted, indicated by the prefix "s") biomarker endpoints were measured by ELISA. Overt cytotoxicity to cells in confluent adherent cultures (all systems other than the BT system) was assessed by measuring total protein levels using sulforhodamine B (SRB) staining in parallel cultures at the time of biomarker measurements, indicated as SRB endpoints. For proliferation assays for adherent cell types, individual cell types are cultured at sub-confluence and relative cell numbers quantified by SRB staining at time points optimized for each system (48 h: 3C and CASM3C systems; 72 h: BT and HDF3CGF systems; 96 h: SAg system). SRB was performed by staining cells with 0.1% SRB after fixation with 10% TCA and reading wells at 560 nm.Viability and proliferation of PBMC (T cells) was quantified by Alamar Blue reduction for the SAg and BT systems. For PBMC viability (referred to as PBMC Cytotoxicity within the assay endpoint names), cells were plated (75,000/well in a 96-well plate) and then chemical samples added for 1 h before addition of activators, SEB and TSST-1 (20 ng/mL final concentration each). Cells were incubated for 90 h. Then, Alamar Blue (20 uL/well) (Invitrogen, Cat DAL1100) was added for 6 h, and the plates were read with a fluorescence microplate reader at 546/580 nm (excitation/emission). For PBMC proliferation, cells were plated and activated as above but incubated for only 16 h prior to addition of Alamar Blue. Plates were read after 6 h.

SMILES | outcome | AC50
C[Si](Cl)(Cl)CCC(F)(F)C(F)(F)C(F)(F)C(F)(F)C(F)(F)C(F)(F)F | inactive | 
NS(=O)(=O)C(F)(F)C(F)(F)C(F)(F)C(F)(F)C(F)(F)C(F)(F)F | inactive | 20.1 µM (active)
OCC(F)(F)C(F)(F)C(F)(F)C(F)(F)C(F)(F)C(F)(F)CO | inactive | 
OCCCCC(F)(F)C(F)(F)C(F)(F)C(F)(F)F | inactive | 
COC(F)(C(F)F)C(F)(F)F (stereo not given) | inactive | 
CCOC(=O)CC(=O)C(F)(F)C(F)(F)F | inactive | 
CCN(CC)c1ccc2c(c1)Oc1cc(N(CC)CC)ccc1C21OC(=O)c2ccccc21 | inactive | 
FC(F)(F)C(F)(F)C(F)(F)CC1CO1 (stereo not given) | inactive | 
C=CC(=O)OCC(F)(F)C(F)(F)C(F)(F)C(F)(F)C(F)(F)C(F)(F)C(F)(F)C(F)F | inactive | 24 µM (active)
OCCCC(F)(F)C(F)(F)C(F)(F)C(F)(F)C(F)(F)C(F)(F)C(F)(F)C(F)(F)F |  | 34.7 µM (active) and 32.9 µM (active)
Cc1cnccn1 | inactive | 
Cc1ccc(S(=O)(=O)C(I)I)cc1 |  | 2.38 µM (active)
O=S(=O)(O)CCC(F)(F)C(F)(F)C(F)(F)C(F)(F)C(F)(F)C(F)(F)C(F)(F)C(F)(F)F | inactive | 
OCC(F)(F)C(F)(F)C(F)(F)CO | inactive | 
OC(O)C(F)(F)C(F)(F)F | inactive | 
CCOC(C=C(C)CCC=C(C)C)OCC |  | 30 µM (active)
CNS(=O)(=O)C(F)(F)C(F)(F)C(F)(F)C(F)(F)C(F)(F)C(F)(F)C(F)(F)C(F)(F)F | inactive | 
Cc1cc(O)c(C(C)(C)C)cc1C(C)(C)C |  | 5.28 µM (active)
O=C(O)C(F)(F)OC(F)(F)C(F)(F)OC(F)(F)C(F)(F)OC(F)(F)F | inactive | 

SMILES | outcome | AC50
O=S(=O)(OCC(F)(F)F)C(F)(F)C(F)(F)C(F)(F)C(F)(F)F | inactive | 24.3 µM (active)
O=C(Cl)C(F)(F)C(F)(F)C(F)(F)C(F)(F)C(F)(F)C(F)(F)F | inactive | 
Cc1ccc(O)c(-n2nc3ccccc3n2)c1 | inactive | 
CCN(CCO)S(=O)(=O)C(F)(F)C(F)(F)C(F)(F)C(F)(F)C(F)(F)C(F)(F)C(F)(F)C(F)(F)F | inactive | 
C=CC(=O)OCCC(F)(F)C(F)(F)C(F)(F)C(F)(F)F |  | 30 µM (active) and 45.5 µM (active)
CN(C(=O)C(F)(F)C(F)(F)C(F)(F)F)[Si](C)(C)C | inactive | 
OCC(F)(F)C(F)(F)C(F)(F)C(F)(F)C(F)(F)C(F)(F)C(F)(F)C(F)(F)CO | inactive | 
CO[Si](C)(CCC(F)(F)C(F)(F)C(F)(F)C(F)(F)C(F)(F)C(F)(F)F)OC | inactive | 
C=CC(=O)OCC(F)(F)C(F)(F)C(F)(F)COC(=O)C=C |  | 8.33 µM (active) and 8.66 µM (active)
NC(=O)C(F)(F)C(F)(F)C(F)(F)C(F)(F)C(F)(F)C(F)(F)C(F)(F)F | inactive | 
O=C(O)C(F)(F)C(F)(F)C(F)(F)C(F)(F)C(F)(F)C(F)(F)C(F)F | inactive | 
C[C@]12CC[C@H]3C(=CCc4cc(O)ccc43)[C@@H]1CCC2=O | inactive | 
FC(F)(F)C(F)(F)C(F)(F)C(F)(F)C(F)(F)C(F)(F)C(F)(F)CCI | inactive | 
O=C(Cl)C(F)(F)C(F)(F)C(F)(F)C(F)(F)C(F)(F)C(F)(F)C(F)(F)F | inactive | 
Cc1cc(C)c(O)c(C(C)(C)C)c1 |  | 30.9 µM (active)
O=C(O)CCC(F)(F)C(F)(F)C(F)(F)F | inactive | 
FC(F)(F)C(F)(F)C(F)(F)C(F)(F)C(F)(F)C(F)(F)CC[Si](Cl)(Cl)Cl | inactive | 
NC(=O)C(F)(F)C(F)(F)C(F)(F)F | inactive | 
